From PubChem
A549 tox-1 = counter-screen for Nrf2 inhibitors: cytotoxicity in A549 cells; A549 ARE-Fluc cells, CellTiter-Fluor viability, 18-24 h; 390,000 tested, 0.16% active; AID 504648; Potency, µM (top dose mostly 46 µM), for the others: top-dose activity change, negative = cytotoxicity, hits mostly inhibitors; further: on the % scale 0 is the no-effect control and ±100 the full control effect
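A549 ARE-Fluc cells in 5% FBS OPTI-MEM, 5000 cells/well, rested 2 h then exposed to compounds in concentration-response for 18-24 h at 37 °C. Viability by CellTiter-Fluor fluorescence (Ex 405/Em 525) after 30 min; luciferase luminescence (BugLite, 15 min, RT) read afterwards.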
Nrf2 block = blocks Nrf2 signaling; AID 504444; Potency, µM (titrated, usually from 46 µM), without a hit: top-dose activity change, negative = inhibition, actives largely listed as inhibitors; A549 ARE-Fluc reporter, luciferase luminescence, 18-24 h; 360,000 tested, 2.1% active; further: on the % scale 0 is the no-effect control and ±100 the full control effect; nearly all actives have a fitted effect of over 60% in size
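A549 ARE_Fluc cells, 5000/well, 5% FBS OPTI-MEM; compounds in dose-response, 18-24 h at 37 °C/5% CO2; CellTiter-Fluor viability read (Ex 405/Em 525), then BugLite luciferase luminescence = Nrf2 activity.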
IDH1 R132H inh = inhibitors of human mutant IDH1 R132H | 390,000 tested, 0.093% active | O75874 | IDH1-R132H enzyme, NADPH consumption, diaphorase/resazurin fluorescence | Potency, µM (top dose mostly 76.6 µM), without a hit: at the top dose activity change, negative = inhibition, usual class: inhibitors; further: on the % scale 0 is the no-effect control and ±100 the full control effect; nearly all actives have a fitted effect of over 65% in size
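IDH1-R132H (0.5 ug/mL) preincubated 30 min with compound, then NADPH (0.016 mM) and alpha-KG (2 mM) added; 80 min at RT, pH 7.5. Remaining NADPH coupled via diaphorase/resazurin to fluorescence (540/590 nm); concentration-response curves normalized to no-enzyme control.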
ELG1 repair inh = inhibitors of ELG1-dependent DNA repair in HEK293T cells. 330,000 tested, 2.3% active. HEK293T ELG1-luciferase reporter, luminescence, 16 h; DNA damage induced by 5-fluorouridine. Potency, µM (highest dose often 46.1 µM), inactives show at the highest dose activity change, negative = inhibition, most hits filed as inhibitors; further: on the % scale 0 is the no-effect control and ±100 the full control effect; nearly all actives have a fitted effect of over 55% in size
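HEK293T cells expressing luciferase-tagged ELG1 (2,000/well) received 5-Fluorouridine plus compound or DMSO for 16 hr at 37 °C. Luciferase was read by ONE-Glo luminescence after 30 min at room temperature.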
Nrf2 activator = activates Nrf2 signaling | 410,000 tested, 0.31% active | AREc32 ARE-luciferase reporter (MCF7-derived line), luminescence, 24 h | Potency, µM (highest dose often 46.1 µM), for the others: at the highest dose activation, usual class: activators; further: % of control where 0% means no effect; nearly all actives have a fitted effect of over 65% in size
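Luciferase luminescence (Steady-Glo, 30 min at room temperature) served as the read-out of ARE activation in AREc32 cells treated with compounds for 24 hr at 37 deg C.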
FLuc enzyme inh = counter-screen for Nrf2 inhibitors: firefly luciferase enzyme inhibition. shares compounds with Nrf2 block. purified firefly luciferase, luminescence inhibition. Potency, µM (top dose mostly 57.5 µM), for inactives: at the highest dose activity change, negative = inhibition, usual class: inhibitors. 1,400 tested, 4% active. AID 720522; further: on the % scale 0 is the no-effect control and ±100 the full control effect; nearly all actives have a fitted effect of over 65% in size
Target sequence (P08659 whole entry, looked up): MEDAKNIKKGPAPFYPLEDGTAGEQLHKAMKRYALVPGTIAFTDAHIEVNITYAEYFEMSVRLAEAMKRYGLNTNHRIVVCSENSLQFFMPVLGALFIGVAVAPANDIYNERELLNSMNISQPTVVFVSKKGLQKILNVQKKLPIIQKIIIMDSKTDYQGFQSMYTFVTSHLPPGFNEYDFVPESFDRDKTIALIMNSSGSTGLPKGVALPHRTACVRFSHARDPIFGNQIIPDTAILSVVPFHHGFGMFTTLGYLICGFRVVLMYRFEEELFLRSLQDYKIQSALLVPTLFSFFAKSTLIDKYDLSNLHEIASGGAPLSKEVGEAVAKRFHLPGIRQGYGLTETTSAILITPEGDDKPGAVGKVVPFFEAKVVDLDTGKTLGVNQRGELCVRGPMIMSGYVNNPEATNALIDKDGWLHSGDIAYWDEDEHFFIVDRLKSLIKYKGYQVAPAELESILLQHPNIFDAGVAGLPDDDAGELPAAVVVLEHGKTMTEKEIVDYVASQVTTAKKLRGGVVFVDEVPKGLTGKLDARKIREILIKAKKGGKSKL
A549 tox-2 = toxic to A549 ARE-Fluc cells in Nrf2 counterscreen; shares compounds with Nrf2 block; A549 ARE-Fluc cells, cytotoxicity counterscreen; Potency, µM (titrated, usually from 46.1 µM), inactives show top-dose activity change, negative = cytotoxicity, hits mostly inhibitors; 1,400 tested, 2% active; AID 720523;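 further: cells exposed to compounds for 18 to 24 hours; on the % scale 0 is the no-effect control and ±100 the full control effect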
Nrf2 ARE inh = confirmation of Nrf2 inhibitors in A549 ARE reporter cells | shares compounds with Nrf2 block | A549 ARE-firefly luciferase reporter, luminescence | Potency, µM (titrated, usually from 46.1 µM), inactives show at the highest dose activity change, negative = inhibition, hits mostly inhibitors | 1,400 tested, 74% active; further: on the % scale 0 is the no-effect control and ±100 the full control effect; nearly all actives have a fitted effect of over 65% in size
Active calls of the source: *; ? = inconclusive; . = not tested or not shown; ! = not active in a repeat; [ ] = dose if it differs, or a comment. Rows were chosen to be rich in hits. Some 3.8% of all compounds tested hit in one or more screens of this group. The call rests on the fitted dose curve; in most records, active means well fitted curve in the direction sought with a large enough effect; inconclusive means small, poorly fitted or top-dose-only effect, or another doubt; inactive means no such curve, though single readings can be large; an effect the other way counts as inactive or inconclusive. Potency means the concentration at half of the fitted maximal effect.

SMILES	A549 tox-1	Nrf2 block	IDH1 R132H inh	ELG1 repair inh	Nrf2 activator	FLuc enzyme inh	A549 tox-2	Nrf2 ARE inh
O=C(c1ccccc1)N1c2nc(-c3ccco3)nn2C2(CCCCC2)[C@@H]2CCCC[C@@H]21	-16.2%	14.2%	-2.4%	.	0.3%	.	.	.
C[n+]1ccccc1/C=C/c1ccc([N+](=O)[O-])cc1	?	3.66µM*	-4.7%	-15.1%	0.1%	1.1%	?	7.31µM*
CC(C)c1nc(Nc2nc3ccccc3o2)nc2c1CCCC2	6.0%	-0.8%	.	.	.	.	.	.
Cc1ccccc1OCCCn1c(-c2ccc(Cl)cc2)nc2ccccc2c1=O	2.1%	11.9%	5.3%	.	2.4%	.	.	.
COc1ccc(Cn2cccc(NC(=O)Nc3cccc(C#N)c3)c2=O)cc1	-9.8%	5.17µM*	12.4%	?	2.8%	-16.8%	5.3%	?
Clc1ccc2nc(-c3ccc(Br)o3)c(Nc3ccc4c(c3)OCCO4)n2c1	6.1%	2.6%	-3.6%	.	5.7%	.	.	.
COc1ccc(CCNC(=O)COc2ccc(N(C)S(=O)(=O)c3ccc(Cl)cc3)cc2)cc1	-4.3%	3.66µM*	10.4%	?	3.4%	-0.7%	-6.6%	18.4µM*
Clc1cnc(N/N=C/c2cccs2)c(Cl)c1	-22.6%	?	2.7%	?	?	.	.	.
CCCC(=O)Nc1nc(C)c(-c2csc(Nc3ccc(Cl)cc3)n2)s1	?	7.31µM*	3.4%	?	9.1%	16.9µM*	-16.6%	?
CC(=O)N(C(C)=O)N1C(=O)C2C3c4ccccc4C(c4ccccc43)C2C1=O (stereo not drawn)	?	9.2µM*	10.3%	-22.1%	-0.8%	-27.1%	?	14.6µM*
Cc1nc(N2CCCCC2)sc1C(=O)c1cccc([N+](=O)[O-])c1	-14.3%	2.91µM*	-5.0%	1.5%	3.1%	-28.4%	0.4%	-19.6%
Cc1ccc(-n2nc(C(=O)N(C)Cc3ccccc3)c3c4ccccc4n(C)c3c2=O)cc1	2.8%	8.1%[9.27 µM]	6.7%	.	0.4%	.	.	.
C=C(C)C(=O)Oc1ccc(N2C(=O)[C@@H]3C4C=CC(C4)[C@@H]3C2=O)cc1	-10.1%	-1.1%	0.9%	?	?	.	.	.
COC(=O)C1=C(O)C(C(=O)OC)C(c2ccc(C)cc2)C(C#N)(C#N)C1c1ccc(C)cc1 (stereo not drawn)	.	2.91µM*	-1.6%	?	0.3%	3.2%	?	14.6µM*
CCN(CC)c1ccc(Nc2nc(N3CCOCC3)c3ccccc3n2)cc1	?	6.51µM*	8.1%	?	3.4%	?	-10.8%	11.6µM*
COC(=O)c1sccc1NC(=O)Nc1cccc(OC)c1	-3.8%	1.1%	5.5%	20.2%	21.8%	.	.	.
O=C(O)CCn1c2c(c3ccccc31)CCCC2	-1.3%	-6.5%	4.3%	9.7%	0.3%	.	.	.
COc1ccc(/C=C/C(=O)NC(=S)NCCc2ccc(OC)c(OC)c2)cc1	?	7.31µM*	-1.5%	-2.3%	-0.7%	-3.9%	-12.6%	5.4%
CC(=O)c1c(C)[nH]c(C(=O)OC(C)C(=O)Nc2ccc(C)c(S(=O)(=O)N3CCOCC3)c2)c1C (stereo not drawn)	-7.0%	-0.2%	13.9%	-21.3%	4.6%	.	.	.
CCCCSCCCNC(=O)c1cn(C)c2ccc(S(=O)(=O)N3CCCCC3)cc2c1=O	5.5%	11.6%	0.9%	.	-0.6%	.	.	.
CCCNC(=O)Cn1cnc2sc(C(=O)N3CCN(Cc4ccc5c(c4)OCO5)CC3)c(C)c2c1=O	-0.6%	-1.4%	8.7%	?	0.0%	.	.	.
COc1ccc(-c2noc(CSc3nnc(C)n3-c3cccc(C)c3)n2)cc1	-6.9%	?	0.0%	.	5.6%	.	.	.
CCCCN(C)C(=O)Cn1cnc2sc(C)c(S(=O)(=O)N3CCC(C)CC3)c2c1=O	0.0%	-7.8%[9.27 µM]	0.7%	.	-0.4%	.	.	.
O=C(CSc1ncnc2c1cnn2-c1ccc(F)cc1)NC1CCCC1	0.7%	5.17µM*	-0.7%	1.0%	0.5%	-11.0%	-0.2%	?
Cc1ccccc1/C=C/c1cccc[n+]1C	-28.8%	1.84µM*	-3.0%	-6.5%	0.2%	2.4%	-28.3%	4.11µM*
SMILES	A549 tox-1	Nrf2 block	IDH1 R132H inh	ELG1 repair inh	Nrf2 activator	FLuc enzyme inh	A549 tox-2	Nrf2 ARE inh
COc1ccc(CNC(=O)Cc2nn(C)c(=O)c3ccccc23)cc1	-19.8%	5.8µM*	2.3%	-18.1%	4.3%	-13.8%	0.0%	4.61µM*
O=C(Nc1ccc(F)cc1F)N1CCCN(c2ccc(C(F)(F)F)cn2)CC1	-17.6%	6.51µM*	-1.0%	?	-0.5%	2.4%	-4.6%	8.2µM*
CC(C)(C)c1ccc(-c2noc(CCC(=O)Nc3cccc(Cl)c3)n2)cc1	1.5%	0.146µM*	-8.6%	.	-3.4%	?	1.2%	.
COc1ccc(CNC(=O)C23CC4CC(CC(Br)(C4)C2)C3)cc1	1.0%	4.6%	12.3%	-0.4%	-0.4%	.	.	.
N#Cc1nc(Nc2cc(F)cc(F)c2)c2ncn(CCO)c2n1	-19.8%	-5.7%	.	.	.	.	.	.
CCOc1ccc(-c2nc(Cn3c(=O)cc(-c4ccccc4)c4c(C)nn(C)c43)c(C)o2)cc1	8.6%	5.8µM*	-5.5%	.	0.9%	-0.1%	-2.8%	13.9%
O=C(N1CCc2ccc(S(=O)(=O)N3CCN(S(=O)(=O)c4ccc5c(c4)OCCO5)CC3)cc2C1)C(F)(F)F	-2.1%	16.9%	.	.	.	.	.	.
CC1=[N+](C)c2c(ccc3cccnc23)C1(C)C	?	2.06µM*	1.8%	?	7.5%	-7.8%	-2.4%	2.59µM*
CNc1cncc(-c2cnn(CC(C)C)c2)n1	.	.	.	.	0.2%[9.22 µM]	.	.	.
O=C(CCS(=O)(=O)c1cccs1)Nc1ccc(C(=O)NCc2ccc(F)cc2)cc1	-1.1%	-15.1%	0.1%	-17.7%	-0.4%	.	.	.
CC(=O)Nc1ccc(NC(=O)c2ccc(Cl)c(S(=O)(=O)N3CCc4ccccc43)c2)cc1	-3.5%	2.4%	2.3%	.	-0.3%	.	.	.
C=CCN(c1ccccc1)S(=O)(=O)c1cccc(C(=O)Nc2nc3ccccc3[nH]2)c1	?	2.91µM*	4.2%	23.1µM*	5.1%	-16.3%	-0.4%	5.8µM*
